Values joined by “and” are separate entries in the source; they are usually repeats but may differ in a detail not shown here. Identical values can stand only once. Records with an inconclusive call do not appear. A call without a number means that no potency is given here. Active and inactive are the calls of the source. Calls follow the shape of the dose curve; as a rule, active = well fitted inhibition curve with a large enough effect in the repeat runs; inconclusive = weak or mixed curves; inactive = flat fitted curve, though single readings scatter.
biological target: Luciferin 4-monooxygenase (Photinus pyralis) (UniProt P08659); assay: qHTS assay to identify small molecule inhibitors of firefly luciferase (AID 1224835); also: nearly all actives have a fitted effect of over 25% in size; details: purified P. pyralis luciferase, luminescence inhibition; series mostly up to 115 µM
Source text: U.S. Tox21 Program National Center for Advancing Translational Sciences [NCATS] NIH Chemical Genomics Center [NCGC] U.S. Environmental Protection Agency [EPA] National Institutes of Environmental Health Sciences [NIEHS] National Toxicology Program [NTP] U.S. Food and Drug Administration [FDA] Tox21 Assay Overview: Firefly (Photinus pyralis) luciferase is one of the most commonly used transcriptional reporters. Firefly luciferase reporter-gene assays are generally considered one of the most sensitive assay types (Wood, 1995; Wood, 1998). However, it was initially observed, in 1991, by Thompson et al., that compounds that resemble the substrates of firefly luciferase (FLuc) can act as competitive inhibitors of the enzyme, and that these compounds, upon interaction with luciferase in the cell, can actually stabilize the protein and increase its half-life. Previous profiling work by other groups to determine the prevalence of compounds that affect FLuc enzymatic activity (PubChem AID 411) identified that ~3% of the MLSMR library (then at ~72K) inhibited FLuc. […] Thus the Tox21 10K library is profiled for activity against FLuc using a biochemical assay of purified FLuc and KM concentrations of FLuc substrates (D-luciferin and ATP).
These assay plates were then treated with 23nL of compound or DMSO using a Kalypsys pin tool, which allows for delivery of a 6-point interplate titration of each compound to the assay plate (quantitative HTS.) 1 uL of firefly luciferase mix (containing 50 mM Tris acetate, pH 7.6, 0.04 uM P. pyralis luciferase, 0.01% Tween, 0.05% BSA and dH2O) was then delivered by FRD to each well. Luciferase activity was then measured using a ViewLux CCD imager.
Potency is read from the fitted curve at half-maximal effect.

Sequence of Luciferin 4-monooxygenase (Photinus pyralis) (P08659 whole entry, looked up): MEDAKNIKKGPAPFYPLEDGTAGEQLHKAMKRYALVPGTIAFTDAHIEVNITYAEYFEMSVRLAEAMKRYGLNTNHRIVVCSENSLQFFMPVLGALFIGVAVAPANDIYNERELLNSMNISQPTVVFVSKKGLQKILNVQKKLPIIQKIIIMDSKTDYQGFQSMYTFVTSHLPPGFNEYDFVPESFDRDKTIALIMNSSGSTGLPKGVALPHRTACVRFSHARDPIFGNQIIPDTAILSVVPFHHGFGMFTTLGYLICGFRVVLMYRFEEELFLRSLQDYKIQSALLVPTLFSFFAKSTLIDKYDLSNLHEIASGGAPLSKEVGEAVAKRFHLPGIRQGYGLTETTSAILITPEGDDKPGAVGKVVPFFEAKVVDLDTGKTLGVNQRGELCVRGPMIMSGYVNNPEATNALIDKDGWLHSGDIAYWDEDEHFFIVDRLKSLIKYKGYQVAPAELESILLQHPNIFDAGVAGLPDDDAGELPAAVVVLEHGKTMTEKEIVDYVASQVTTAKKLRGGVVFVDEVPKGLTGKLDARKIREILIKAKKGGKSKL

Compound	Potency
COC1=CC(=O)O[C@@H](/C=C/c2ccccc2)C1	inactive
Oc1ccc2c3c1O[C@H]1[C@@H](O)C=C[C@H]4[C@@H](C2)NCC[C@@]341	inactive
CCc1cc(OC)c(C[C@H](C)N)cc1OC	inactive
CC(C)NCC(O)c1ccc([N+](=O)[O-])cc1 (stereo not given)	inactive
CCN(CCO)CCn1c(Cc2ccccc2)nc2c1c(=O)n(C)c(=O)n2C	inactive
CC[C@@H](CO)NC(=O)[C@@H]1C=C2c3cccc4c3c(cn4C)C[C@H]2N(C)C1	inactive
CCC1(c2ccccc2)CCC(=O)NC1=O (stereo not given)	inactive
COP(=O)(O)OC	inactive
CCCC[N+](=O)[O-]	inactive
CC1=C2[C@H]3OC(=O)[C@@H](C)[C@@H]3CC[C@@]2(C)C=CC1=O	inactive
CC(Cc1ccccc1)NCCn1cnc2c1c(=O)n(C)c(=O)n2C (stereo not given)	inactive
CCOc1cc(OP(=S)(OC)OC)nc(CC)n1	inactive
COc1ccccc1OC	inactive
CCCOC(=O)c1cncn1C(C)c1ccccc1 (stereo not given)	inactive
COC[C@@H](NC(C)=O)C(=O)NCc1ccccc1	inactive
CC(C)c1ccc(O)cc1	inactive
CC1NCCOC1c1ccccc1 (stereo not given)	inactive
C#CC(C)(C)O	inactive
CCCCS(=O)(=O)Cl	inactive
COc1cccc([C@@]2(O)CCCC[C@@H]2CN(C)C)c1	inactive

Compound	Potency
O=c1[nH]oc2c1CCNC2	inactive
NCCOS(=O)(=O)O	inactive
O=c1[nH]c2ccccc2n1C1CCNCC1	inactive
CC(Cc1ccccc1)NCCCCl (stereo not given)	inactive
CCCOC(=O)Cc1ccc(OCC(=O)N(CC)CC)c(OC)c1	inactive
CCOP(=S)(OCC)SCCl	inactive
ClCCCCCCCl	inactive
COC(=O)[C@@H](N)CCCN/C(N)=N/[N+](=O)[O-]	inactive
CCC(C(N)=O)N1CCCC1=O (stereo not given)	inactive
O=c1[nH]c2ccccc2o1	inactive
O=C(O)C(Br)(Br)Br	inactive
CCC(CC)(CNC(=O)CCCO)c1cccc(OC)c1	inactive
O=C(Cl)C(Cl)Cl	inactive
O=C(Cl)c1ccccc1	inactive
CCOC(=O)CC(SP(=S)(OC)OC)C(=O)OCC (stereo not given)	35.6 µM (active) and 38.9 µM (active)
CC[C@@H](CO)NC(=O)[C@@H]1C=C2c3cccc4[nH]cc(c34)C[C@H]2N(C)C1	inactive
COc1cccc(C=O)c1	inactive
CCCCCCC1CCOC1=O (stereo not given)	inactive
C=C1C[C@@H]2[C@H](CC[C@]3(C)C(=O)CC[C@@H]23)[C@@]2(C)C=CC(=O)C=C12	inactive
Nc1c(Cl)c(F)nc(OCC(=O)O)c1Cl	inactive

Source: PubChem BioAssay (Tox21)
